Sampled rows, rich in hits. Any-hit rate of the full collection: about 27%.
CYP2C19 activ – increases human CYP2C19 enzyme activity. P33261. recombinant CYP2C19, luciferin-H EGE luminescence; stronger effect = higher value; 0 = fully inhibited enzyme, 1 = untreated enzyme. activation factor at 5 µM. 96,000 tested, under 10 active;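 active means activation factor of at least 2 at 5 µM in the primary screen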;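 further: 0 = wells with 2.5 mM tranylcypromine and 1 = vehicle-only wells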
Target sequence (P33261 whole entry, looked up): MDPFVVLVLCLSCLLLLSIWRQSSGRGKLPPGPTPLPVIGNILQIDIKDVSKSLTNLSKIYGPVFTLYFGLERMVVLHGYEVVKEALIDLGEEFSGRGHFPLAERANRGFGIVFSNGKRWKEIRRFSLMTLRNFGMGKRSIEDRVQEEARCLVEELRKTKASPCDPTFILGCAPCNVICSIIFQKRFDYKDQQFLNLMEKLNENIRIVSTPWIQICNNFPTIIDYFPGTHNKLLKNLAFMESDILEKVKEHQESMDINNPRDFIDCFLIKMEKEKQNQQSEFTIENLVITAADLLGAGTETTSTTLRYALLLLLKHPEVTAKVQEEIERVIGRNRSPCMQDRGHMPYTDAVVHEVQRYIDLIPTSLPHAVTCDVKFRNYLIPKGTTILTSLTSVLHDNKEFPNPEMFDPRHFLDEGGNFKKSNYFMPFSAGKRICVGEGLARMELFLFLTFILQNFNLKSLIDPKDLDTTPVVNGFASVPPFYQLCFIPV
CYP2C9 inh – inhibitors of human CYP2C9; inhibition, % at 5 µM; CYP2C9 Supersomes, luciferin-H conversion, luminescence; P11712; actives 20% (n = 96,000);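 active means blocking of liver enzyme CYP2C9 beyond about 50% at 5 µM, limit read from the data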
sEH activator – activators of human soluble epoxide hydrolase | purified human sEH enzymatic activity, activator screen | activation, % at 2 µM | actives 0.04% (n = 91,000) | AID 717; in the data active means activation above about 37%
sEH inh – blocks human soluble epoxide hydrolase activity; P34913; recombinant human sEH enzymatic activity assay; inhibition, % at 2 µM; actives 0.34% (n = 91,000); in the data active means inhibition above about 80%
CYP2C9 activ – CYP2C9 (human) activation; P11712; recombinant CYP2C9, luciferin-H conversion, luminescence; stronger effect = higher value; factor 1 = untreated enzyme, 0 = blocked; activation factor at 5 µM; actives 1.4% (n = 96,000); AID 1024;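 active means activation factor of 2 or more for CYP2C9 at a 5 µM dose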;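 further: 0 = sulfaphenazole-blocked wells and 1 = vehicle-only wells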
CYP2C19 inhib – inhibitors of human CYP2C19. P33261. CYP2C19 Supersomes, luciferin-H EGE luminescence, 30 min. inhibition, % at 5 µM. actives 21% (n = 96,000);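 active means CYP2C19 inhibition above a set limit at 5 µM in the primary screen, cut at about 50% in these data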;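 further: plate controls were negative control wells for no effect and 2.5 mM tranylcypromine positive control for full effect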
Starred values were filed as active, the others as inactive; / = no result shown.

SMILES	CYP2C19 activ	CYP2C9 inh	sEH activator	sEH inh	CYP2C9 activ	CYP2C19 inhib
COc1ccc(Br)cc1CNC(=O)CCc1nc(-c2ccccc2F)no1	0.3	57*	-11	12	0.4	65*
COc1ccc(NC(=O)c2ccc(COc3ccccc3OC)o2)cc1OC	0.7	20	-12	15	0.8	26
CCC(=O)NCCC(c1ccco1)c1ccccc1OC (stereo unspecified)	/	/	0	-2	/	/
CS(=O)(=O)N(CC(=O)N1CCCCC1)c1ccc(Cl)c(C(F)(F)F)c1	0.8	-1	5	-6	1	16
CCOc1ccccc1NC(=O)NC1CC2CCCC(C1)N2Cc1nnnn1CCc1ccccc1 (stereo unspecified)	0.2	61*	/	/	0.4	78*
CS(=O)(=O)N(CC(=O)NCc1ccco1)c1ccc(Cl)c(C(F)(F)F)c1	0.8	-28	-8	7	1.3	24
CCOc1ccc(N(CC(=O)NCC(C)C)S(C)(=O)=O)cc1	0.4	35	/	/	0.7	60*
CCCNC(=O)CN1C(=O)NC2(CCCc3cc(OC)ccc32)C1=O (stereo unspecified)	1	-15	0	3	1.1	3
CCc1ccc(N2CC(C(=O)N/N=C/c3cccc([N+](=O)[O-])c3)CC2=O)cc1 (stereo unspecified)	0.8	69*	-14	15	0.3	16
CSc1nc2ccccc2n1C(=O)NC1CCCCC1	0.8	10	-23	21	0.9	15
COC(=O)c1ccccc1NC(=O)Cn1cc(Br)cn1	0.4	0	-1	2	1	60*
COc1ccccc1N1CCN(C(CNS(=O)(=O)c2ccc(C)cc2)c2cccnc2)CC1 (stereo unspecified)	0.4	18	-3	2	0.8	58*
Cc1cc(Cl)c(S(=O)(=O)N/N=C/c2ccc3c(c2)OCO3)c(Cl)c1	0.6	96*	10	-11	0	39
Cc1ccc(Nc2nc(C(=O)N3CCC(C(=O)N4CCN(C)CC4)CC3)cs2)cc1	0.2	30	6	-7	0.7	77*
CC1S/C(=C(\C#N)C(=O)NCc2ccco2)N(c2ccc(F)cc2)C1=O (stereo unspecified)	0.9	2	-4	6	1	9
Cc1ccccc1-n1ncc2c(SCC(=O)N3c4ccccc4CC3C)ncnc21 (stereo unspecified)	0.7	62*	-6	8	0.4	34
COCC(C)n1c(SCC(=O)N2CCCCC2)nc2ccccc2c1=O (stereo unspecified)	0.5	54*	/	/	0.5	46
CC(C)NS(=O)(=O)c1ccc(NC(=O)CCc2ccccc2)cc1	0.8	42	6	-8	0.6	22
O=c1[nH]c(Cc2ccccc2)nc2scc(-c3ccccc3)c12	0.9	35	6	-8	0.6	15
O=c1[nH]cnc2c1cnn2Cc1ccccc1	0.8	9	/	/	0.9	20
Cc1cccc(NC(=O)C(C)Oc2ccccc2C)n1 (stereo unspecified)	0.1	61*	3	1	0.4	85*
CC(=O)Nc1ccc(Oc2nc(C)cc(C)n2)cc1	0.9	3	1	2	1	8
CCOC(=O)c1ccc(-n2c(=S)sc3c(=O)[nH]c(C)nc32)cc1	0.9	-14	0	0	1.1	6
CCOC(=O)c1[nH]c2ccc(OC)cc2c1NC(=O)C(C)N1CCC2(CC1)OCCO2 (stereo unspecified)	0.3	71*	0	0	0.3	70*
Cc1ccc(S(=O)(=O)C2(C(=O)O)CCCC2)cc1C	1	1	/	/	1	-3
SMILES	CYP2C19 activ	CYP2C9 inh	sEH activator	sEH inh	CYP2C9 activ	CYP2C19 inhib
CC(N)C12CC3CC(C1)CC(C(C)N)(C3)C2 (stereo unspecified)	1.2	-20	1	2	1.2	-23
COc1ccc(CCNS(=O)(=O)c2ccc3c(c2)CCN3C(=O)CCC(=O)O)cc1OC	1	-4	9	-6	1	-1
O=S(=O)(NCCSc1ccccc1)c1ccc(F)cc1	0.6	13	-4	5	0.9	40
CSc1ccccc1NC(=O)c1ccccc1N(C)S(C)(=O)=O	0.7	-22	8	-5	1.2	32
COc1ccc2c(Cl)c(C(=O)NCCCn3ccnc3)sc2c1Cl	0.1	88*	-30	29	0.1	88*
CCCc1ccc(OCC(O)CN2CCN(c3ccccc3)CC2)cc1 (stereo unspecified)	0.3	38	-2	1	0.6	73*
O=C(CSc1ccc(Cl)cc1)N1CCN(c2ncc(C(F)(F)F)cc2Cl)CC1	0.6	81*	-1	1	0.2	43
O=C(CCn1nnc2ccccc21)Nc1nnc(-c2ccccc2F)s1	0.8	56*	-9	9	0.4	20
O=C(CSCc1c(Cl)cccc1Cl)Nc1ccccc1C(=O)N1CCOCC1	0.5	92*	12	-9	0.1	48
COC(=O)c1ccc(NC(=O)CN(C)S(=O)(=O)c2ccc(OC)c(C)c2)cc1	0.7	-18	1	-3	1.2	26
Cc1ccc(C)n1/N=C1/NC(=O)CS1	1.2	9	10	-10	0.9	-15
O=C(COc1ccccc1)c1cn(CC(=O)N2CCOCC2)c2ccccc12	0.7	71*	2	-2	0.3	34
CC(/C=C/c1ccccc1)=N\NC(=O)c1ccncc1	0.6	49	-12	10	0.5	40
COc1ccc(N2CS(=O)(=O)/C(=C/N(C)C)C2=O)cc1	1	-4	-6	7	1	-2
Cn1cc(C(=O)c2ccc(Cl)cc2Cl)cc1C(=O)N/N=C(\N)COc1cccc(C(F)(F)F)c1	0.4	62*	-4	6	0.4	64*
COc1ccccc1OCC(O)CN1C(=O)NC(C)(C)C1=O (stereo unspecified)	0.5	36	-2	6	0.6	50
CS(=O)(=O)N(CCc1ccccc1)CC(N)=O	0.9	3	1	-2	1	6
CCn1ncc(/C=N\NC(=O)c2cc(-c3ccc(C)cc3C)nc3ccccc23)c1C	0.1	97*	3	-1	0	90*
COc1cc(OC)cc(C(=O)Nc2ccccc2C(=O)N2CCCC2)c1	1	-5	9	-8	1.1	3
Cc1ccc(NC(=O)CN(C)S(=O)(=O)c2cccs2)cc1F	0.3	32	-37	37	0.7	69*
CCCc1cc(=O)[nH]c(SCC(=O)c2cc(C)n(C(C)COC)c2C)n1 (stereo unspecified)	/	/	-6	7	/	/
Cc1cc(C(=O)CSc2nc3ccccc3[nH]2)c(C)n1CC1CCCO1 (stereo unspecified)	0.5	56*	/	/	0.4	54*
O=C(NCCc1ccccc1F)[C@@H]1CSC2c3ccccc3C(=O)N21 (stereo partly specified)	0.9	30	-19	20	0.7	14
CC(C)(C)OC(=O)NCCc1nnc(S(=O)(=O)Cc2ccc(Cl)cc2Cl)o1	0.2	80*	0	2	0.2	77*
O=C(NCc1cccnc1)C1c2ccccc2C(=O)N1Cc1ccccc1 (stereo unspecified)	0.4	22	-14	14	0.8	63*
COc1cc(C(=O)Nc2cccc3cccnc23)cc(OC)c1OC	0.6	46	2	1	0.5	36

Assay outcomes (PubChem)
